Measurements as given in the antibiotic and cytotoxicity screens of Wong et al. (2023).
The campaign covered roughly 39,000 compounds. About 3,300 (8.5%) were called active. Many of the other results were omitted from the sample, so actives are more common in it than they were.

Tested on: HepG2
Assay: cytotoxicity call (relative viability < 0.9)
Details: 10 µM

| Structure (SMILES) | cytotoxicity call |
| --- | --- |
| C[C@H]1CCCCO[C@@H](CN(C)Cc2ccccc2)[C@@H](C)CN([C@@H](C)CO)C(=O)c2cc(NS(=O)(=O)c3cccs3)ccc2O1 | active |
| COc1ccc(NC(=O)Nc2ccc3c(c2)CC(=O)N([C@@H](C)CO)C[C@@H](C)[C@@H](CN(C)C(=O)Nc2ccc(C(F)(F)F)cc2)O3)cc1 | inactive |
| COc1ccc(CCNC(=O)[C@@]2(Sc3ccc(C)cc3)CC(=O)N(Cc3ccccc3C(F)(F)F)[C@@H]2c2ccc(CO)cc2)cc1 | inactive |
| C[C@H](CO)N1C[C@H](C)[C@H](CN(C)Cc2ccncc2)OCCCC[C@H](C)Oc2ccc(NC(=O)Nc3ccccc3)cc2C1=O | inactive |
| CC1(C)S[C@H]2[C@@H](NC(=O)[C@@H](NC(=O)N3CCN(S(C)(=O)=O)C3=O)c3ccccc3)C(=O)N2[C@@H]1C(=O)O | inactive |
| Cc1cc(=O)n(CCO)c(=O)[nH]1 | inactive |
| C[C@@H]1CN([C@@H](C)CO)S(=O)(=O)c2ccc(-c3cccnc3)cc2O[C@@H]1CN(C)CC1CCOCC1 | inactive |
| COCCCN(C[C@]1(O)CC[C@H]2C3=CC=C4C[C@@H](O)CC[C@]4(C)[C@@H]3CC[C@@]21C)C(=O)O[C@H]1C[C@@H](C)CC[C@@H]1C(C)C | inactive |
| Nc1cncc(Cl)n1 | inactive |
| CCC(=O)N[C@H]1CC[C@@H](CC(=O)OC)O[C@H]1CO | inactive |
| C[C@@H]1CN([C@@H](C)CO)C(=O)c2cc(NC(=O)Nc3ccc4c(c3)OCO4)ccc2O[C@@H](C)CCCCO[C@@H]1CN(C)Cc1ccccc1 | active |
| C[C@H](CO)N1C[C@H](C)[C@@H](CN(C)Cc2ccc(Oc3ccccc3)cc2)Oc2ccc(NC(=O)Nc3ccc(C(F)(F)F)cc3)cc2C1=O | inactive |
| CO[C@H]1O[C@H](CO)[C@@H](OC(=O)Nc2cccc(F)c2)[C@H](OC(=O)Nc2ccccc2-c2ccccc2)[C@H]1OC(=O)Nc1ccccc1-c1ccccc1 | active |
| CN(C)CCCNC(=O)C[C@H]1CC[C@H]2[C@@H](COC[C@@H](O)CN2S(=O)(=O)c2ccccc2)O1 | inactive |
| Cc1noc(C)c1S(=O)(=O)Nc1ccc2c(c1)C(=O)N([C@@H](C)CO)C[C@H](C)[C@H](CN(C)C(=O)Nc1ccc(F)cc1)OCCCC[C@H](C)O2 | inactive |
| CCS(=O)(=O)N1Cc2nccn2C[C@H](Cn2ncccc2=O)C1 | inactive |
| COc1ccc(S(=O)(=O)N(C)C[C@@H]2Oc3ccc(NC(=O)Cc4ccccc4)cc3CC(=O)N([C@H](C)CO)C[C@@H]2C)cc1 | active |
| O=C(C[C@@H]1C[C@H]2c3cc(NS(=O)(=O)c4ccc(F)cc4)ccc3O[C@H]2[C@H](CO)O1)NC1CCCCC1 | inactive |
| C[C@H](CO)N1C[C@H](C)[C@H](CN(C)S(=O)(=O)c2cccc(F)c2)Oc2ncc(C#CC3CCCC3)cc2C1=O | inactive |
| O=C(C[C@H]1CC[C@@H]2[C@H](COC[C@H](O)CN2S(=O)(=O)c2ccc(Oc3ccccc3)cc2)O1)NCCN1CCCCC1 | inactive |
| CCOC(=O)N(C)C[C@H]1OCc2cn(nn2)CCCC(=O)N([C@@H](C)CO)C[C@H]1C | inactive |
| CC(C)C[C@@H](NC(=O)[C@@H](C)N)C(=O)O | inactive |

| Structure (SMILES) | cytotoxicity call |
| --- | --- |
| C[C@@H]1CCCCO[C@@H](CN(C)C(=O)CCC(F)(F)F)[C@@H](C)CN([C@H](C)CO)C(=O)c2cc(NC(=O)Nc3ccc(F)cc3)ccc2O1 | inactive |
| COc1cc(C=CC(=O)C=C(O)C=Cc2ccc(O)c(OC)c2)ccc1O | active |
| Cc1ccc(S(=O)(=O)Nc2ccc3c(c2)CC(=O)N([C@H](C)CO)C[C@H](C)[C@@H](CN(C)S(=O)(=O)c2ccccc2)O3)cc1 | inactive |
| C[C@@H]1CN([C@H](C)CO)C(=O)c2cccc(NC(=O)Nc3cccc4ccccc34)c2O[C@@H]1CN(C)S(=O)(=O)c1ccc(F)cc1 | inactive |
| C[C@@H]1CN([C@H](C)CO)C(=O)c2c(c3ccccc3n2C)-c2ccccc2CO[C@@H]1CN(C)Cc1ccc(Oc2ccccc2)cc1 | inactive |
| Cc1noc(C)c1S(=O)(=O)N(C)C[C@@H]1OCCCC[C@H](C)Oc2ccc(NC(=O)Nc3ccccc3)cc2C(=O)N([C@@H](C)CO)C[C@H]1C | inactive |
| Cc1ccc(Cc2nc(-c3ccc(Cl)cc3)cs2)cc1 | active |
| COc1ccc([C@H]([C@H](Cc2ccccc2)OC(C)=O)N(C[C@H](/C=C/c2ccccc2)OC(C)=O)[C@@H](Cc2ccccc2)C(OC)OC)cc1 | inactive |
| COc1c2occc2cc2ccc(=O)oc12 | active |
| Cc1csc2sc(C(=O)Oc3ccc(Cl)cc3)c(C)c12 | inactive |
| C[C@H](CO)N1C[C@H](C)[C@H](CN(C)C(=O)Nc2ccc3c(c2)OCO3)OCCCC[C@H](C)Oc2ccc(NS(=O)(=O)c3ccc(F)cc3)cc2C1=O | inactive |
| C[C@H]1CN([C@@H](C)CO)C(=O)Cc2cc(NC(=O)C3CC3)ccc2O[C@@H]1CN(C)Cc1ccc(Oc2ccccc2)cc1 | inactive |
| Nc1nnc(C(F)(F)F)[nH]1 | inactive |
| C[C@H](CO)N1C[C@H](C)[C@H](CN(C)C(=O)NC2CCCCC2)OCCCC[C@H](C)Oc2ccc(NS(=O)(=O)c3cccs3)cc2C1=O | inactive |
| COc1ccc(S(=O)(=O)N(C)C[C@H]2Oc3ccc(NC(=O)Cc4ccccc4)cc3C(=O)N([C@@H](C)CO)C[C@@H]2C)cc1 | inactive |
| CC(C)NC(=O)Nc1ccc2c(c1)C(=O)N([C@@H](C)CO)C[C@H](C)[C@H](CN(C)C(=O)Nc1ccc3c(c1)OCO3)O2 | inactive |
| COc1ccc(NC(=O)N(C)C[C@@H]2OCCCC[C@@H](C)Oc3ccc(NC(=O)c4ccccc4)cc3C(=O)N([C@@H](C)CO)C[C@@H]2C)cc1 | inactive |
| COc1ccc(CN(C)C[C@H]2OCCCC[C@H](C)Oc3ccc(NS(=O)(=O)c4ccc(C)cc4)cc3C(=O)N([C@@H](C)CO)C[C@H]2C)cc1 | inactive |
| C[C@H]1CN([C@@H](C)CO)C(=O)c2cccc(NC(=O)Nc3cccc4ccccc34)c2O[C@@H]1CN(C)S(=O)(=O)c1cccs1 | inactive |
| C[C@@H]1CCCCO[C@H](CN(C)C(=O)Nc2ccc(C(F)(F)F)cc2)[C@@H](C)CN([C@H](C)CO)C(=O)c2cc(NC(=O)CCC(F)(F)F)ccc2O1 | inactive |
| C[C@@H]1CCCCO[C@@H](CN(C)C(=O)Cc2ccccc2)[C@@H](C)CN([C@H](C)CO)C(=O)c2cc(NC(=O)Nc3ccc4c(c3)OCO4)ccc2O1 | inactive |
